Out of some 5,500 compounds screened, about 2,000 (36%) were called active. Inconclusive results (about 18%) are left out. This is one part of the list. Values without a mark were called inactive. Cut-off read from the data, not from the text of the source: active = normalized growth mostly below about 0.91 (no sharp cut-off); inconclusive = no clear call, values can overlap the other calls; inactive = mostly above about 0.92.
Experiment: chemical genetic growth profiling, strain panel (AID 1159580);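 note: tested at 20 µM; growth read once vehicle control cultures reached saturation at 30 °C; 1 = growth at the plate median or of vehicle wells; lower values mean less growth of the strain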
Details: S. cerevisiae deletion strains, growth OD
[1] = locus YAR019C, strain CDC15, active compounds read low
[2] = locus YBL105C, strain PKC1, active compounds read low
[3] = locus YBR135W, strain CKS1, active compounds read low
[4] = locus YBR136W, strain MEC1, active compounds read low
[5] = locus YBR160W, strain CDC28, active compounds read low
[6] = locus YDL017W, strain CDC7, active compounds read low
[7] = locus YDL028C, strain MPS1, active compounds read low
[8] = locus YDL101C, strain DUN1, active compounds read low
[9] = locus YDL108W, strain KIN28, active compounds read low
[10] = locus YDL132W, strain cdc53, active compounds read low
[11] = locus YDL214C, strain PRR2, active compounds read low
[12] = locus YDR052C, strain DBF4, active compounds read low
[13] = locus YDR054C, strain cdc34, active compounds read low
[14] = locus YDR226W, strain ADK1, active compounds read low
[15] = locus YDR477W, strain SNF1, active compounds read low
[16] = locus YER123W, strain YCK3, active compounds read low
[17] = locus YER133W, strain GLC7, active compounds read low
[18] = locus YFL009W, strain cdc4, active compounds read low
[19] = locus YFL029C, strain CAK1, active compounds read low
[20] = locus YFR003C, strain YPI1, active compounds read low
[21] = locus YFR019W, strain FAB1, active compounds read low
[22] = locus YFR028C, strain CDC14, active compounds read low
[23] = locus YGR040W, strain KSS1, active compounds read low
[24] = locus YGR052W, strain FMP48, active compounds read low
[25] = locus YGR092W, strain DBF2, active compounds read low
[26] = locus YHR030C, strain SLT2, active compounds read low
[27] = locus YHR079C, strain IRE1, active compounds read low
[28] = locus YHR082C, strain KSP1, active compounds read low
[29] = locus YHR205W, strain SCH9, active compounds read low
[30] = locus YIL147C, strain SLN1, active compounds read low
[31] = locus YJL095W, strain BCK1, active compounds read low
[32] = locus YJL128C, strain PBS2, active compounds read low
[33] = locus YJL157C, strain FAR1, active compounds read low
[34] = locus YJR016C, strain ILV3, active compounds read low
[35] = locus YJR066W, strain TOR1 (second series), active compounds read low
[36] = locus YJR066W, strain TOR1, active compounds read low
[37] = locus YKL048C, strain ELM1, active compounds read low
[38] = locus YKL067W, strain YNK1, active compounds read low
[39] = locus YKL101W, strain HSL1, active compounds read low
[40] = locus YKL193C, strain SDS22, active compounds read low
[41] = locus YKL203C, strain TOR2, active compounds read low
[42] = locus YLR113W, strain HOG1, active compounds read low
[43] = locus YLR133W, strain CKI1, active compounds read low
[44] = locus YLR403W, strain SFP1, active compounds read low
[45] = locus YML070W, strain DAK1, active compounds read low
[46] = locus YMR001C, strain CDC5, active compounds read low
[47] = locus YMR205C, strain PFK2 (second series), active compounds read low
[48] = locus YMR277W, strain FCP1, active compounds read low
[49] = locus YNL006W, strain LST8, active compounds read low
[50] = locus YNL020C, strain ARK1, active compounds read low
[51] = locus YNL161W, strain CBK1, active compounds read low
[52] = locus YNL183C, strain NPR1, active compounds read low
[53] = locus YNL207W, strain RIO2, active compounds read low
[54] = locus YNL222W, strain SSU72, active compounds read low
[55] = locus YNL307C, strain MCK1 (second series), active compounds read low
[56] = locus YOL078W, strain AVO1, active compounds read low
[57] = locus YOL136C, strain PFK27, active compounds read low
[58] = locus YOR061W, strain CKA2, active compounds read low
[59] = locus YOR119C, strain RIO1, active compounds read low
[60] = locus YOR231W, strain MKK1, active compounds read low
[61] = locus YOR329C, strain SCD5, active compounds read low
[62] = locus YPL031C, strain PHO85, active compounds read low
[63] = locus YPL153C, strain RAD53, active compounds read low
[64] = locus YPL204W, strain HRR25, active compounds read low
[65] = locus YPL209C, strain IPL1, active compounds read low
[66] = locus YPL256C, strain CLN2, active compounds read low
[67] = locus YPR025C, strain CCL1, active compounds read low
[68] = locus YPR106W, strain ISR1, active compounds read low
[69] = locus YPR111W, strain DBF20, active compounds read low
[70] = strain NNK1, active compounds read low
[71] = strain TSCII, active compounds read low

## O=[N+]([O-])c1cccc(C2CC(c3ccccc3)=Nc3ccccc3S2)c1 (centres undefined)
[1]
  normalized growth: 0.947
[2]
  normalized growth: 0.953
[3]
  normalized growth: 0.959
[4]
  normalized growth: 0.974
[5]
  normalized growth: 0.966
[6]
  normalized growth: 0.97
[7]
  normalized growth: 0.965
[8]
  normalized growth: 0.95
[9]
  normalized growth: 0.975
[10]
  normalized growth: 0.952
[11]
  normalized growth: 0.962
[12]
  normalized growth: 0.973
[13]
  normalized growth: 0.946
[14]
  normalized growth: 0.953
[15]
  normalized growth: 0.962
[16]
  normalized growth: 1
[17]
  normalized growth: 0.96
[18]
  normalized growth: 0.959
[19]
  normalized growth: 0.939
[20]
  normalized growth: 0.973
[21]
  normalized growth: 0.996
[22]
  normalized growth: 0.948
[23]
  normalized growth: 0.955
[24]
  normalized growth: 1.06
[25]
  normalized growth: 0.969
[26]
  normalized growth: 0.976
[27]
  normalized growth: 0.975
[28]
  normalized growth: 0.997
[29]
  normalized growth: 0.934
[30]
  normalized growth: 0.969
[31]
  normalized growth: 0.982
[32]
  normalized growth: 0.93
[33]
  normalized growth: 0.969
[34]
  normalized growth: 0.954
[35]
  normalized growth: 0.934
[36]
  normalized growth: 0.974
[37]
  normalized growth: 0.971
[38]
  normalized growth: 0.968
[39]
  normalized growth: 0.965
[40]
  normalized growth: 0.954
[41]
  normalized growth: 1.01
[42]
  normalized growth: 0.927
[43]
  normalized growth: 0.977
[44]
  normalized growth: 0.95
[45]
  normalized growth: 0.975
[46]
  normalized growth: 0.946
[47]
  normalized growth: 0.967
[48]
  normalized growth: 0.952
[49]
  normalized growth: 0.97
[50]
  normalized growth: 0.963
[51]
  normalized growth: 0.957
[52]
  normalized growth: 0.985
[53]
  normalized growth: 0.964
[54]
  normalized growth: 0.958
[55]
  normalized growth: 0.98
[56]
  normalized growth: 0.952
[57]
  normalized growth: 0.996
[58]
  normalized growth: 0.949
[59]
  normalized growth: 0.975
[60]
  normalized growth: 0.983
[61]
  normalized growth: 0.95
[62]
  normalized growth: 0.961
[63]
  normalized growth: 0.964
[64]
  normalized growth: 0.979
[65]
  normalized growth: 0.957
[66]
  normalized growth: 0.939
[67]
  normalized growth: 0.954
[68]
  normalized growth: 0.967
[69]
  normalized growth: 0.968
[70]
  normalized growth: 0.963
[71]
  normalized growth: 0.946

## CC(C)(C)c1cc(C(=O)Nc2ccc3c(c2)OCO3)n(Cc2ccc(F)cc2)n1
[1]
  normalized growth: 0.987
[2]
  normalized growth: 0.968
[3]
  normalized growth: 0.979
[4]
  normalized growth: 0.99
[5]
  normalized growth: 0.98
[6]
  normalized growth: 0.989
[7]
  normalized growth: 0.991
[8]
  normalized growth: 0.997
[9]
  normalized growth: 0.986
[10]
  normalized growth: 0.972
[11]
  normalized growth: 0.908
[12]
  normalized growth: 0.988
[13]
  normalized growth: 0.993
[14]
  normalized growth: 0.983
[15]
  normalized growth: 0.938
[16]
  normalized growth: 0.906
[17]
  normalized growth: 0.955
[18]
  normalized growth: 0.994
[19]
  normalized growth: 0.98
[20]
  normalized growth: 0.991
[21]
  normalized growth: 0.938
[22]
  normalized growth: 0.978
[23]
  normalized growth: 0.916
[24]
  normalized growth: 0.997
[25]
  normalized growth: 0.902
[26]
  normalized growth: 0.878
[27]
  normalized growth: 0.926
[28]
  normalized growth: 0.984
[29]
  normalized growth: 0.86
[30]
  normalized growth: 0.99
[31]
  normalized growth: 0.877
[32]
  normalized growth: 0.977
[33]
  normalized growth: 0.909
[34]
  normalized growth: 0.981
[35]
  normalized growth: 0.889
[36]
  normalized growth: 0.999
[37]
  normalized growth: 0.931
[38]
  normalized growth: 0.94
[39]
  normalized growth: 0.891
[40]
  normalized growth: 0.987
[41]
  normalized growth: 0.994
[42]
  normalized growth: 0.858 (active)
[43]
  normalized growth: 0.918
[44]
  normalized growth: 0.906
[45]
  normalized growth: 0.895
[46]
  normalized growth: 0.982
[47]
  normalized growth: 0.926
[48]
  normalized growth: 0.971
[49]
  normalized growth: 0.987
[50]
  normalized growth: 0.889
[51]
  normalized growth: 0.969
[52]
  normalized growth: 0.928
[53]
  normalized growth: 0.986
[54]
  normalized growth: 0.983
[55]
  normalized growth: 0.9
[56]
  normalized growth: 0.981
[57]
  normalized growth: 0.892
[58]
  normalized growth: 0.874
[59]
  normalized growth: 0.992
[60]
  normalized growth: 0.876
[61]
  normalized growth: 0.96
[62]
  normalized growth: 0.934
[63]
  normalized growth: 0.923
[64]
  normalized growth: 0.909
[65]
  normalized growth: 0.968
[66]
  normalized growth: 0.887
[67]
  normalized growth: 0.995
[68]
  normalized growth: 0.964
[69]
  normalized growth: 0.936
[70]
  normalized growth: 0.974
[71]
  normalized growth: 0.986

## Cc1cccc(Cn2nc(C(C)(C)C)cc2C(=O)O)c1
Locus YAL013W, strain DEP1, active compounds read low
  normalized growth: 0.96
Locus YBR229C, strain ROT2, active compounds read low
  normalized growth: 0.96
Locus YCL061C, strain MRC1, active compounds read low
  normalized growth: 1
[8]
  normalized growth: 0.978
Locus YDR150W, strain NUM1, active compounds read low
  normalized growth: 0.98
Locus YEL061C, strain CIN8, active compounds read low
  normalized growth: 0.998
Locus YGR078C, strain PAC10, active compounds read low
  normalized growth: 0.97
[26]
  normalized growth: 1.03
Locus YHR087W, strain rtc3, active compounds read low
  normalized growth: 0.949
Locus YJL187C, strain SWE1, active compounds read low
  normalized growth: 0.973
Locus YJR043C, strain POL32, active compounds read low
  normalized growth: 0.971
Locus YJR075W, strain HOC1, active compounds read low
  normalized growth: 0.963
Locus YKL190W, strain CNB1, active compounds read low
  normalized growth: 0.982
Locus YLR039C, strain RIC1, active compounds read low
  normalized growth: 0.882
Locus YLR058C, strain SHM2 (second series), active compounds read low
  normalized growth: 0.969
Locus YLR085C, strain ARP6, active compounds read low
  normalized growth: 1.02
Locus YLR262C, strain YPT6, active compounds read low
  normalized growth: 0.905
Locus YML094W, strain GIM5, active compounds read low
  normalized growth: 1
Locus YMR219W, strain ESC1, active compounds read low
  normalized growth: 0.946
Locus YMR263W, strain SAP30, active compounds read low
  normalized growth: 0.998
Locus YNL153C, strain GIM3, active compounds read low
  normalized growth: 0.985
Locus YNL298W, strain CLA4 (second series), active compounds read low
  normalized growth: 0.997
Locus YNL322C, strain KRE1, active compounds read low
  normalized growth: 0.946
Locus YNR030W, strain Alg12, active compounds read low
  normalized growth: 1
Locus YPL055C, strain LGE1, active compounds read low
  normalized growth: 0.978
Locus YPL241C, strain CIN2, active compounds read low
  normalized growth: 1.01
Locus YPR135W, strain CTF4, active compounds read low
  normalized growth: 0.986

From PubChem BioAssay AID1159580 (chemical genetic matrix, 2015)
